Cytotoxicity call data for 38 compounds are collected here from the antibiotic and cytotoxicity screens of Wong et al. (2023).

The whole screen tested about 39,000 compounds, of which about 1,500 (3.8%) were called active. Many of the other results were omitted from the sample, so actives are more common in it than they were.

This assay deals with HSkMC (human skeletal muscle cells). Briefly: cytotoxicity call (relative viability < 0.9). The settings on record: 10 µM.
With `O=C(NCCN1CCOCC1)c1ccccn1`, the cytotoxicity call is “inactive”.
With `O=C(C[C@@H]1C[C@@H]2c3cc(NC(=O)C4CCOCC4)ccc3O[C@@H]2[C@@H](CO)O1)NCc1ccc2c(c1)OCO2` the entry was “inactive”; with `COc1ccc(S(=O)(=O)Nc2ccc3c(c2)C(=O)N([C@H](C)CO)C[C@H](C)[C@H](CN(C)S(=O)(=O)c2cn(C)cn2)OCCCC[C@H](C)O3)cc1`, “inactive”.
With `Cn1nnc2c(Cl)ncnc21`, the cytotoxicity call is “inactive”.
For `Cc1ccc(S(=O)(=O)Oc2ccc(/N=N/c3ccc(-c4ccc(/N=N/c5c(O)ccc6cc(S(=O)(=O)O)cc(S(=O)(=O)O)c56)c(C)c4)cc3C)cc2)cc1`, the cytotoxicity call was “inactive”.
In the case of `COc1ccc(CN(C)C[C@@H]2OCCCC[C@H](C)Oc3ccc(NC(=O)Nc4cccc5ccccc45)cc3C(=O)N([C@H](C)CO)C[C@@H]2C)cc1`, the cytotoxicity call was “inactive”.
For `C[C@H](CO)N1C[C@H](C)[C@@H](CN(C)S(=O)(=O)c2cn(C)cn2)Oc2ccc(NC(=O)NC3CCCCC3)cc2C1=O` the value was “inactive”; for `COc1ccc(S(=O)(=O)N(C)C[C@H]2Oc3ncc(C#CC4(O)CCCC4)cc3C(=O)N([C@H](C)CO)C[C@H]2C)cc1`, “inactive”.
On to `C[C@@H]1CCCCO[C@H](CN(C)S(C)(=O)=O)[C@@H](C)CN([C@@H](C)CO)C(=O)c2cc(NS(=O)(=O)c3ccc(F)cc3)ccc2O1`, for which the cytotoxicity call was “inactive”.
For `C[C@@H]1CN([C@@H](C)CO)C(=O)Cc2cc(NS(=O)(=O)c3ccccc3)ccc2O[C@@H]1CN(C)Cc1ccc(-c2ccccc2)cc1` the value was “active”; for `Cc1noc(C)c1NC(=O)Nc1ccc2c(c1)CC(=O)N([C@@H](C)CO)C[C@H](C)[C@H](CN(C)C(=O)Nc1ccc(C(F)(F)F)cc1)O2`, “inactive”; for `C[C@@H]1CN([C@@H](C)CO)C(=O)c2cc(NC(=O)CCC(F)(F)F)ccc2O[C@H]1CN(C)C(=O)Nc1cccc2ccccc12`, “inactive”.
With `C[C@@H]1CN([C@@H](C)CO)C(=O)c2cc(NC(=O)Nc3ccc(F)cc3)ccc2O[C@@H]1CN(C)CC1CCCCC1` the entry was “inactive”.
For `COc1ccc(CN(C)C[C@@H]2OCCCC[C@H](C)Oc3ccc(NC(=O)Nc4cccc5ccccc45)cc3C(=O)N([C@H](C)CO)C[C@H]2C)cc1` the value was “active”.
`Cc1ccc(S(=O)(=O)N(C)C[C@H]2Oc3ccc(NC(=O)Cn4cnnn4)cc3CC(=O)N([C@H](C)CO)C[C@@H]2C)cc1`: the cytotoxicity call was “inactive”.
For `C[C@@H]1CN([C@@H](C)CO)C(=O)c2cccc(NC(=O)c3cnccn3)c2O[C@@H]1CN(C)S(=O)(=O)c1ccccc1` the value was “inactive”; for `COC[C@@H](C)NC(=O)C1CN(C(C)=O)C1`, “inactive”; for `COCC(=O)N1C[C@H](C)[C@@H](OC)CN(C)C(=O)c2cc(NC(=O)Nc3cccc(F)c3)ccc2OC[C@@H]1C`, “inactive”.
For `C[C@H]1CN([C@@H](C)CO)C(=O)c2cc(NC(=O)Nc3cccc4ccccc34)ccc2O[C@@H]1CN(C)C(=O)Nc1cccc2ccccc12` the value was “inactive”; for `C[C@H]1CN([C@@H](C)CO)C(=O)CCCn2nncc2CO[C@@H]1CN(C)C(=O)Nc1ccc(N2CCCCC2)cc1`, “inactive”; for `C[C@@H]1CN([C@@H](C)CO)C(=O)c2c(c3ccccc3n2C)-c2ccccc2CO[C@@H]1CN(C)C(=O)c1cc(Cl)cc(Cl)c1`, “inactive”.
With `C[C@@H]1CN([C@H](C)CO)C(=O)Cc2cc(NS(=O)(=O)c3ccccc3)ccc2O[C@H]1CN(C)Cc1ccc(-c2ccccc2)cc1` the entry was “active”; with `Cc1noc(C)c1NC(=O)Nc1ccc2c(c1)C(=O)N([C@@H](C)CO)C[C@H](C)[C@@H](CN(C)Cc1ccc(Cl)c(Cl)c1)OCCCC[C@@H](C)O2`, “inactive”.
For the compound `C[C@H](CO)N1C[C@H](C)[C@@H](CN(C)Cc2ccc(Oc3ccccc3)cc2)Oc2ccc(NS(=O)(=O)c3ccc(Cl)cc3)cc2CC1=O`, the cytotoxicity call is “inactive”.
In the case of `C[C@@H]1CN([C@@H](C)CO)C(=O)c2cc(NS(=O)(=O)c3ccc(F)cc3)ccc2O[C@@H](C)CCCCO[C@@H]1CN(C)Cc1ccc(C(=O)O)cc1`, the cytotoxicity call was “inactive”.
For `C[C@H](CO)N1C[C@H](C)[C@@H](CN(C)Cc2ccc3c(c2)OCO3)Oc2ccc(NC(=O)Nc3ccc(C(F)(F)F)cc3)cc2CC1=O` the value was “active”.
For `C[C@@H]1CN([C@H](C)CO)C(=O)c2cc(NC(=O)Cc3ccccc3)ccc2O[C@@H](C)CCCCO[C@H]1CN(C)Cc1ccc(Cl)c(Cl)c1` the value was “active”; for `C[C@H](CO)N1C[C@H](C)[C@@H](CN(C)Cc2ccc(Oc3ccccc3)cc2)Oc2ccc(NS(=O)(=O)c3ccccc3)cc2CC1=O`, “inactive”.
With `CN1C(=O)c2cc(NC(=O)C3CCOCC3)ccc2OC[C@@H]2O[C@@H](CC(=O)NCc3ccccc3F)CC[C@@H]21` the entry was “inactive”.
Consider `C[C@H]1CCCCO[C@H](CN(C)CC2CCCCC2)[C@@H](C)CN([C@@H](C)CO)C(=O)c2cc(NC(=O)Nc3ccc(F)cc3)ccc2O1`, for which the cytotoxicity call was “inactive”.
With `C[C@H]1CN([C@@H](C)CO)C(=O)Cc2cc(NS(=O)(=O)c3cccs3)ccc2O[C@H]1CN(C)Cc1ccc(Cl)c(Cl)c1` the entry was “active”; with `C[C@@H]1CN([C@H](C)CO)C(=O)c2cc(NC(=O)Nc3ccc(C(F)(F)F)cc3)ccc2O[C@@H](C)CCCCO[C@@H]1CN(C)CC1CCCCC1`, “active”; with `OCc1ccc2c(c1)OCCO2`, “inactive”.
With `Cc1noc(C)c1S(=O)(=O)Nc1ccc2c(c1)C(=O)N([C@H](C)CO)C[C@H](C)[C@@H](CN(C)C(=O)Nc1ccc(F)cc1)OCCCC[C@H](C)O2` the entry was “inactive”.
Regarding `COc1ccc(S(=O)(=O)Nc2ccc3c(c2)CC(=O)N([C@@H](C)CO)C[C@H](C)[C@H](CN(C)S(=O)(=O)c2ccc(F)cc2)O3)cc1`, the cytotoxicity call is “inactive”.
With `C[C@@H]1CN([C@@H](C)CO)C(=O)c2cc(NS(=O)(=O)c3ccc(Cl)cc3)ccc2O[C@@H](C)CCCCO[C@@H]1CN(C)Cc1ccc(C(F)(F)F)cc1` the entry was “inactive”; with `Cc1ccc(S(=O)(=O)Nc2ccc3c(c2)CC(=O)N([C@H](C)CO)C[C@H](C)[C@@H](CN(C)Cc2ccc(Cl)c(Cl)c2)O3)cc1`, “inactive”; with `C[C@@H]1CN([C@@H](C)CO)C(=O)Cc2cc(NC(=O)Cc3cn(C)c4ccccc34)ccc2O[C@@H]1CN(C)Cc1ccc(Cl)c(Cl)c1`, “inactive”.
